Compound activity from PubChem BioAssay.
In the library only some 5.3% were active in any assay of this set; here they are far more common.
TDP1 inh = qHTS Assay for Inhibitors of Tyrosyl-DNA Phosphodiesterase (TDP1); actives 0.28% (n = 350,000); Potency, µM (highest dose often 130 µM), for inactives: at the top dose activity change, negative = inhibition, actives largely listed as inhibitors; Tyrosyl-DNA phosphodiesterase 1 (Homo sapiens), Q9NUW8; recombinant TDP1, AlphaScreen DNA substrate cleavage; note: potency is the fitted concentration of half-maximal effect; % is set by controls: 0 for no effect and ±100 for the full control effect; nearly all actives have a fitted effect of over 40% in size
Target sequence (Q9NUW8 whole entry, looked up): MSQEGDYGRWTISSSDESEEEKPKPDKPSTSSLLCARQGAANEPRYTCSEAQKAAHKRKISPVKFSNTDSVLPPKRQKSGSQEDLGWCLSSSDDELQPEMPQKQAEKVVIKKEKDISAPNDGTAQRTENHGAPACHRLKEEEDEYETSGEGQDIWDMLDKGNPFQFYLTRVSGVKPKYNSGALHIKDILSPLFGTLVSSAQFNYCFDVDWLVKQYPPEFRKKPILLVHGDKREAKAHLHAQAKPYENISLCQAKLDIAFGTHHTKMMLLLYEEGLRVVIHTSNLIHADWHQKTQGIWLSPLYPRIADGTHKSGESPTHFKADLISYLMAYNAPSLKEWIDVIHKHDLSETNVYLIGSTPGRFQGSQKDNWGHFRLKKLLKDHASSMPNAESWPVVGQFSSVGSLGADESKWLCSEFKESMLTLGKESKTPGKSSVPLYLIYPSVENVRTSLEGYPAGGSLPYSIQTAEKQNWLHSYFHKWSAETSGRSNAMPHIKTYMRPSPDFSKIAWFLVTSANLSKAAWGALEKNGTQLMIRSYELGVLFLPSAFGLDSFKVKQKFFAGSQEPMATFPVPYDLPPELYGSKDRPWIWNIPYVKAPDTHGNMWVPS
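Here, a 5' biotin and 3' phosphotyrosine-FITC DNA oligonucleotide reports Tdp1 activity: intact substrate bridges AlphaScreen beads, while cleavage leaves a 3' phosphate and drops signal. All incubations at room temperature.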
Six1-Eya2 blk = qHTS Assay for Inhibitors of the Six1/Eya2 Interaction | AlphaScreen GST-Six1/His-Eya2 binding, biochemical; active compounds read low | activity change, % (no concentration beside the values) | actives 0.56% (n = 360,000); in the data active = activity change below about -65%; inconclusive = mostly about -30% to -63%; note: % is set by controls: 0 for no effect and ±100 for the full control effect
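Compounds are tested against tagged Six1 and Eya2 proteins bridged by glutathione donor and nickel acceptor beads; after a one-hour incubation at 37 °C without light, AlphaScreen emission is recorded.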
HP1b binding inh = HTS for Inhibitors of HP1-beta Chromodomain Interactions with Methylated Histone Tails; AlphaScreen HP1-beta / biotin-H3K9me3 peptide binding; Potency, µM (highest dose often 114 µM), inactives show top-dose activity change, negative = inhibition, most hits filed as inhibitors; actives 0.56% (n = 390,000); note: potency is the fitted concentration of half-maximal effect; nearly all actives have a fitted effect of over 70% in size
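AlphaScreen: HP1-beta (50 nM) preformed 30 min with biotin-H3(1-18)K9me3 peptide (50 nM) in PBS pH 7.4, 0.01% Tween-20. Compound added for 30 min at RT, then streptavidin donor/nickel chelate acceptor beads (10 ug/mL) for 30 min.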
CtBP-E1A inh = qHTS Assay for Inhibitors of the CtBP/E1A Interaction. CtBP / adenovirus E1A interaction (AlphaScreen). AlphaScreen GST-E1A/His-CtBP binding, 1536-well; active compounds read low. activity change, % (concentration not given with the values). actives 0.49% (n = 340,000); in the data active = activity change below about -65%; inconclusive = mostly about -30% to -63%; note: % is set by controls: 0 for no effect and ±100 for the full control effect
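Steps: dispense buffer (Tris pH 8.0, NaCl 300 mM, TCEP 1 mM, BSA, Tween 20); add 5X protein mix (GST-E1A, His-CtBP, 125 nM each); pin 23 nL compound; 2 h at 37 °C, dark; add 5X beads (50 ug/mL); 1 h; read.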
BAZ2B block = qHTS Assay for Inhibitors of BAZ2B. Bromodomain adjacent to zinc finger domain protein 2B (Homo sapiens), Q9UIF8. actives 4.4% (n = 360,000). AlphaScreen BAZ2B-H3K14Ac peptide displacement. Potency, µM (highest dose often 114 µM), for inactives: at the highest dose activity change, negative = inhibition, usual class: inhibitors; note: potency is the fitted concentration of half-maximal effect; % is set by controls: 0 for no effect and ±100 for the full control effect; nearly all actives have a fitted effect of over 60% in size
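Compounds, titrated to a top concentration of 110 uM, were incubated 30 min at room temperature with preformed BAZ2B/acetyl-K14 H3 peptide complex (50 nM each). Proximity signal was measured by AlphaScreen after 20 min with beads.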
JMJD2A Tudor = qHTS Assay for Inhibitors of JMJD2A-Tudor Domain | actives 4.4% (n = 390,000) | AID 504339, 2011 | AlphaScreen JMJD2A-Tudor / H3K4me3 peptide binding | Lysine-specific demethylase 4A (Homo sapiens), O75164 | Potency, µM (series often up to 114 µM), for inactives: at the top dose activity change, negative = inhibition, most hits filed as inhibitors; note: potency is the fitted concentration of half-maximal effect; % is set by controls: 0 for no effect and ±100 for the full control effect; nearly all actives have a fitted effect of over 50% in size
Numbers without * were called inactive; ? = inconclusive; nt = not tested or not shown; [ ] = dose if it differs, or a comment. Unless noted, calls come from the whole dose curve; as a rule, active = well fitted inhibition curve with a large enough effect; inconclusive = small, poorly fitted or top-dose-only effect; inactive = no such curve, though single readings can be large or run the other way.

SMILES	TDP1 inh	Six1-Eya2 blk	HP1b binding inh	CtBP-E1A inh	BAZ2B block	JMJD2A Tudor
CC(=O)Nc1ccc(N=C(C2=C(O)c3ccccc3C2=O)c2ccccc2)cc1	7.7%	0.9	?	nt	39.8µM*	56.2µM*
COc1ccc(C(N)c2csc(Nc3ncccn3)n2)cc1 (stereo not drawn)	nt	-85.1*	nt	-83.0*	nt	nt
Cn1c(-c2ccccc2)cnc1SCC(=O)N1CCCc2ccccc21	0.0%	-15.1	?	-3.7	44.7µM*	?
COc1ccc(CCNc2ccc([N+](=O)[O-])cn2)cc1	nt	-5.1	4.1%	-28.8	-10.2%	-20.3%
CC(C)SCCCOc1ccc(C(C)(C)C)cc1	0.0%	10.9	107.6%	11.0	11.4%	40.5%
COc1ccc(N2CCN(CC(=O)Nc3nc4c(s3)CC(C)CC4)CC2)cc1 (stereo not drawn)	12.5%	?	?	?	nt	50.1µM*
O=C(Nc1cc(Cl)cc(Cl)c1)c1coc(=O)c(Br)c1	nt	-15.2	-11.3%	4.2	56.2µM*	-31.7%
C=CCOc1ccc(CNn2c(C)n[nH]c2=S)cc1OC	-3.2%	6.0	48.7%	-1.1	-0.3%	20µM*
Cc1cccc(NC(=O)CCc2nnc3ccc(NCc4ccco4)nn23)n1	?	-9.5	46.0%	nt	50.1µM*	16.0%
COc1cc(/C=C2/C(=O)N(c3ccc([N+](=O)[O-])cc3)N=C2N2CCOCC2)ccc1O	3.5%	-3.6	?	1.2	?	-7.4%[11.4 µM]
CCC1CC=CC2C1C(=O)N(Cc1ccccc1)C2c1ccoc1 (stereo not drawn)	7.4%	nt	58.2%	nt	nt	18.6%
CCn1c(SCC(=O)N2CCN(c3ccc(F)cc3)CC2)nc2ccccc2c1=O	1.1%	11.0	-11.6%	-3.4	-34.4%	-15.9%
COC(=O)c1ccccc1NC(=O)c1ccc2c(c1)CCN2S(=O)(=O)c1ccc(Cl)cc1	4.7%	nt	63.0%	nt	-0.3%	-9.4%
COc1ccc(NC(=O)Nc2cnccn2)c(OC)c1	1.5%	5.6	19.9%	-3.2	0.9%	-9.9%
COc1ccc2ccccc2c1C1CC(=O)N2CN(C3CCCCC3)CSC2=C1C#N (stereo not drawn)	6.1%	-6.5	?	-14.6	?	?
CCOC(=O)C1=C(C)N=c2s/c(=C/c3ccc(OCC(=O)O)cc3)c(=O)n2C1c1ccc(SC)cc1 (stereo not drawn)	nt	nt	nt	nt	35.5µM*	nt
COc1ccc(NC(=O)CCc2nnc3ccc(NCc4ccco4)nn23)cc1	4.7%	-3.5	20.9%	-2.4	-30.1%	-28.2%
N#CC1=C2SCN(Cc3ccccc3)CN2C(=O)CC1c1ccc2c(c1)OCO2 (stereo not drawn)	-2.1%	18.3	?	0.0	50.1µM*	50.1µM*
CCn1c(SCC(=O)OCc2ccccc2)nnc1-c1ccco1	1.5%	2.1	18.8%	1.0	-4.8%	-7.2%
N#C/C(=C(/O)C(Cl)(Cl)Cl)c1nc2ccccc2[nH]1	nt	-2.2	22.1%[57 µM]	nt	-15.6%	50.1µM*
Cc1ccc(S(=O)(=O)Nc2cc(C(C(=O)OC(C)C)C(=O)C(F)(F)F)c(O)c3ccccc23)c(C)c1 (stereo not drawn)	7.9%	-77.4*	-10.6%	-21.3	?	-28.6%
COc1ccc(CCNc2cc(=O)[nH]c(N)n2)cc1	5.5%	-69.2*	66.7%	-80.1*	?	-29.8%
Cc1ccc(NC2=NCC(=O)N2Cc2ccc3c(c2)OCO3)c(C)c1	5.7%	-0.1	45.0%	2.3	-23.7%	-21.7%
CCn1cc(/C=C(\NC(=O)c2cc(OC)c(OC)c(OC)c2)C(=O)NCCCn2ccnc2)c2ccccc21	5.1%	nt	20.7%	nt	-37.9%	-34.9%
COCC(C)n1c(-c2ccc3c(c2)NC(=O)CO3)csc1=Nc1ccc(OC(F)F)cc1 (stereo not drawn)	9.8%	?	?	?	12.6µM*	?
SMILES	TDP1 inh	Six1-Eya2 blk	HP1b binding inh	CtBP-E1A inh	BAZ2B block	JMJD2A Tudor
CCOCCc1nn2c(=O)cc(COC(=O)c3ccccc3NC(=O)c3ccccc3F)nc2s1	-1.2%	nt	37.1%	nt	0.2%	9.3%
CCOc1ccc(NC(=O)c2cccc(N3CCCS3(=O)=O)c2)cc1	-2.6%	nt	22.0%	nt	-4.8%	-8.8%
Cc1cc(C)cc(S(=O)(=O)c2cnc3ccccc3n2)c1	8.8%	-3.1	?	2.4	20.1%	11.2µM*
O=C(CSc1nnc(-c2ccco2)o1)NCCc1ccccc1	0.4%	-3.1	17.8%	nt	10.8%	1.3%
CC1C(=O)NN=C1C(=O)N/N=C\c1ccc(O)cc1O (stereo not drawn)	1.1%	-92.1*	16.2%	-10.9	11.2µM*	39.8µM*
Cc1ccc(NC(=O)c2cc(C)nc3c2c(C)nn3-c2cccc(Cl)c2C)c(C)c1	1.1%	nt	11.4%	nt	9.1%[57.1 µM]	-9.1%
CN[C@@H]1[C@H](O[C@H]2[C@@H](O[C@@H]3[C@@H](O)[C@@H](O)[C@@H](N=C(N)N)[C@@H](O)[C@@H]3N=C(N)N)O[C@@H](C)[C@]2(O)CO)O[C@H](CO)[C@@H](O)[C@@H]1O	3.9%[56.1 µM]	nt	nt	nt	nt	nt
COc1ccc2c(c1)c1c(c(=O)n(CCc3ccccc3)c(=O)n1Cc1ccccc1)n2C	2.8%	nt	25.2%	nt	1.6%	-13.4%
CCOc1ccc(OCCCCNCCN)cc1	3.9%	nt	nt	nt	?	nt
Cc1ccc(NC(=O)c2ccc(NCCCN3CCC(C)CC3)c([N+](=O)[O-])c2)cc1F	-1.2%	18.3	2.4%	0.8	-12.3%	79.4µM*
O=C(c1ccc(F)cc1)N1CCN(Cc2ccccc2Br)CC1	-5.6%	6.0	?	1.2	?	25.1µM*
Cc1ccc2nc(NCc3ccco3)c(C=NCc3ccco3)c(=O)n2c1	nt	0.9	30.6%	-12.8	50.1µM*	0.6%
O=C(CCCCC(=O)NN=Cc1ccccc1O)NN=Cc1ccccc1O	nt	-15.2	50.4%	-12.6	nt	-15.2%
NC(=O)c1cc(N2C(=O)C=CC2=O)ccc1Cl	8.8%	-9.1	?	4.0	?	25.1µM*
Cc1cc(C)cc(N2C(=O)CC(c3ccc(C(F)(F)F)cc3)C3=C2COC3=O)c1 (stereo not drawn)	-0.6%	nt	20.7%	nt	-19.3%	-1.9%
Cc1ccc(-c2nc(Nc3ccc(O)cc3)c3ccccc3n2)cc1	nt	-13.9	-2.4%	-9.0	-27.5%	?
COc1ccc(C2C(C(C)=O)=C(C)N=c3s/c(=C\c4ccco4)c(=O)n32)c(OC)c1 (stereo not drawn)	8.3%	?	?	?	nt	31.6µM*
